cardiac RTF act: cardiac RTF calcium sensitivity activators, primary screen, biochemical, IANBD-TnC fluorescence, EC20 calcium; 340,000 tested, 0.24% active; IANBD-labeled TnC RTF fluorescence at EC20 calcium; 0% EC20 calcium, 100% full calcium; activation, % at 7.2 µM; Troponin I, cardiac muscle (Homo sapiens) + Troponin T, cardiac muscle (Homo sapiens) + …;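 active means activation above the mean over all tested compounds plus 3 SD, cut at about 30% in these data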;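 further: rise in fluorescence read as greater calcium sensitivity of cardiac thin filaments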
LANA-H2A inh: blockers of LANA interaction with H2A/H2B – biochemical, FP readout, HTS, primary screen. inhibition, % (test concentration not listed). 320,000 tested, 0.6% active. cell-free LANA-H2A/H2B peptide, fluorescence polarization. Protein LANA1 (Human herpesvirus 8 type P (isolate GK18)), Q9QR71; in the data active means inhibition mostly above about 10%, no sharp cut-off; inactive means mostly below about 6.7%
Keap1-Nrf2 PPI: Keap1-Nrf2 protein-protein interaction inhibitors, primary screen, biochemical, fluorescence polarization, single point; Keap1 Kelch-Nrf2 peptide fluorescence polarization, 1536-well; inhibition, % at 9.4 µM; 340,000 tested, 0.15% active; Kelch-like ECH-associated protein 1 (Homo sapiens), Q14145; in the data active means inhibition above about 12%;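 further: human Keap1 Kelch domain with fluorescein labeled Nrf2 9mer peptide probe; higher means more block of Keap1 binding to Nrf2 peptide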
C-LANA FP: inhibitors of KSHV C-LANA binding to DNA, primary screen, biochemical, fluorescence polarization, FAM-LBS DNA, MBP-C-LANA, single point; 340,000 tested, 0.078% active; AID 504423, 2011; Kaposi's sarcoma herpesvirus LANA C-terminal domain (residues 932-1162) DNA binding; inhibition, % at 9 µM;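 active means highest replicate inhibition at or above 60% at 9 µM, even if other replicates fall short; inactive means all replicates below 60% inhibition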
Cardiac RTF inh: cardiac RTF calcium sensitivity inhibitors, primary screen, biochemical, IANBD-TnC fluorescence, EC70 calcium | Troponin I, cardiac muscle (Homo sapiens) + Troponin T, cardiac muscle (Homo sapiens) + … | IANBD-labeled cardiac RTF, Ca2+ fluorescence | inhibition, % at 7.15 µM | 340,000 tested, 0.12% active;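 active means inhibition above the mean inhibition of all tested compounds plus 3 SD, cut at about 17% in these data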;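 further: assay run at fixed EC70 calcium of 1.6 mM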
Of the large screens only hits and unclear results are named; the others gave an inactive call; ! = repeats disagree. A selection: hits, their analogues and other compounds. The true share with any hit is near 0.99%.

CCOC(=O)C=C(OC(=O)c1ccc(OC)cc1)c1ccccc1	none (no result: LANA-H2A inh, C-LANA FP)
COc1ccccc1C(=O)C1Nc2ccccc2-c2nnc(SC)nc2O1 (stereo unspecified)	LANA-H2A inh 21
CCCCC(=O)Nc1ccc(C(=O)Nc2ccc(OC)cc2[N+](=O)[O-])cc1	cardiac RTF act 80.9
CN(CC(=O)Nc1ccccc1Cl)C(=O)COC(=O)C1CCN(c2ccc(C(F)(F)F)cn2)CC1	none
O=c1[nH][nH]c(=O)c2cc([N+](=O)[O-])ccc12	LANA-H2A inh 40
c1ccc(-c2cnn3c(-c4ccccc4)c(-c4ccccc4)nc3n2)cc1	cardiac RTF act 378.1 (no result: LANA-H2A inh)
CN(C)c1ccc(N=C/C=C2\N(C)c3ccccc3C2(C)C)cc1	none
CC(C(=O)Nc1ncn[nH]1)N1C(=O)c2ccccc2C1=O (stereo unspecified)	LANA-H2A inh 16.7
O=C(OCCN1C(=O)c2ccccc2C1=O)c1cc(S(=O)(=O)N2CCOCC2)ccc1Cl	none
Cc1cccc(/C=N/NC(=O)Cn2nccc2C)n1	none
O=C(O)c1ccc(CS(=O)c2cccc(C(F)(F)F)c2)o1 (stereo unspecified)	LANA-H2A inh 119
CN1\C(=C/C=C/C=C/C=[N+](C)C)C(C)(C)c2ccccc21	cardiac RTF act 218 (no result: LANA-H2A inh)
CCOC(=O)C1CCN(C(=O)c2sc3nc(-c4ccc(F)cc4)cn3c2C)CC1	LANA-H2A inh 137
O=C(CSC1=NCCN1)Nc1cccc([N+](=O)[O-])c1	none
O=C(Nc1ccccc1Oc1ccsc1C(=O)O)c1ccccc1	none
O=C(Cc1ccc(Cl)cc1)NNc1c(F)c(F)cc(F)c1F	LANA-H2A inh 27.3
Cc1cc(NC(=O)CCC(=O)N(CC(=O)NC2CCCC2)c2ccccc2)no1	LANA-H2A inh 22
CCOc1ccc(C2OC34CCCCC3C(C#N)(C#N)C2(C#N)C(=N)O4)cc1OC (stereo unspecified)	Keap1-Nrf2 PPI 19
COc1ccccc1N1CCN(C(=O)c2cc3ccccc3[nH]2)CC1	none
Cc1ccc(C(=O)NCCN(C)C)c(C)c1	none
Cc1cccc(N2CCN(C(=O)Cc3ccccc3[N+](=O)[O-])CC2)c1C	LANA-H2A inh 21
Cc1ccc(C)c(N(CC(=O)NC2CCCC2)C(=O)CCC(=O)Nc2nccs2)c1	none
O=C(CN1C(=O)NC2(CCCC2)C1=O)Nc1ccccc1F	LANA-H2A inh 27
O=C(CCOc1ccccc1)NCC(c1ccco1)N1CCCCC1 (stereo unspecified)	LANA-H2A inh 7.9
O=C(NCc1ccccc1)NC1(C(=O)N2CCN3CCCC3C2)CCCCC1 (stereo unspecified)	none
Cn1c(SCC(=O)c2ccccc2)nc2cccnc21	LANA-H2A inh 98
CCOC(=O)N1CCC(NC(=O)c2cc(C(=O)Nc3ccc(S(=O)(=O)N4CCOCC4)cc3)ccc2CO)CC1	LANA-H2A inh 17
CCOc1ccc(C(=O)Nc2ccc(S(=O)(=O)N3CCN(C)CC3)cc2)cc1	LANA-H2A inh 14.6
CN(CCNC(=O)c1ccc(CS(=O)(=O)c2ccc(Br)cc2)o1)CCc1ccccc1	LANA-H2A inh 19
CCOc1ccccc1C(=O)OCC(=O)Nc1ccc(N2CCCCC2)cc1	none
CC(Oc1ccccc1)C(=O)NC1CC(C)(C)NC(C)(C)C1 (stereo unspecified)	LANA-H2A inh 17
CCOc1ccc2nc(SCC(=O)N(CC(C)C)c3c(N)n(CC(C)C)c(=O)[nH]c3=O)[nH]c2c1	none (no result: LANA-H2A inh)
Cc1nn(C)c(C(=O)Nc2ccc(S(=O)(=O)NC34CC5CC(CC(C5)C3)C4)cc2)c1Br	LANA-H2A inh 56.5
CCN(CC)c1ccc2cc(-c3nc4ccccc4n3C)c(=O)oc2c1	cardiac RTF act 102.3
Cc1ccc2c(CN3CCN(S(=O)(=O)c4ccccc4C(F)(F)F)CC3)cc(=O)oc2c1C	none
CC(=O)N1CCN=C1SCc1ccc(Cl)cc1	none
O=C(Nc1ccc2c(c1)OCO2)C1CC(c2ccccc2O)=NO1 (stereo unspecified)	none
CCCCN(C(=O)CCCc1nc2ccccc2s1)c1c(N)n(CC(C)C)c(=O)[nH]c1=O	LANA-H2A inh 176
Cc1ccc2c(Cl)cc(Cl)c(OCC(=O)NC3CCS(=O)(=O)C3)c2n1 (stereo unspecified)	none
Cc1cc(F)ccc1S(=O)(=O)N1CCC2(CC1)OCCN2S(=O)(=O)c1cccs1	none
O=C(NCCCn1ccnc1)C(=O)NCC1OCCN1S(=O)(=O)c1ccc(F)cc1 (stereo unspecified)	none
N#CC(=C=[N-])/C=C(\C(=O)c1ccccc1)[n+]1ccccc1	LANA-H2A inh 21
O=C(Nc1ccnn1C1CCN(C(=O)c2ccc(C(F)(F)F)cc2)CC1)C1CC1	none
O=C(O)c1ccccc1C(=O)N1CCN(S(=O)(=O)c2cccc(C(F)(F)F)c2)CC1	LANA-H2A inh 43
CN(Cc1cc(-c2ccccc2)on1)C(=O)c1cc(COc2c(F)cccc2F)on1	none
CCn1c(SCc2nc3sc(C(=O)O)c(C)c3c(=O)[nH]2)nnc1-c1ccc(Cl)cc1	LANA-H2A inh active
N=c1n(Cc2ccccc2)c2ccccc2n1CC(O)c1ccco1 (stereo unspecified)	cardiac RTF act 40
CN(C)NC(=O)c1ccc([N+](=O)[O-])s1	cardiac RTF act 31
O=C(Nc1cccc(Cl)c1)C1CCCN(S(=O)(=O)c2ccc(F)cc2)C1 (stereo unspecified)	none (no result: LANA-H2A inh)
CCN(CC)c1ccc2cc(C(=O)NCc3ccc(F)cc3)c(=N)oc2c1	cardiac RTF act 267
COc1ccccc1N(CC(=O)N(C)Cc1ccccc1)S(=O)(=O)c1cccs1	LANA-H2A inh active
COc1ccc(C(=O)/C=C/c2ccc(N(C)C)cc2)c(OC)c1	cardiac RTF act 81
Cc1ccc(OCCCC(=O)NC2CCCCC2)cc1	cardiac RTF act 38.3
Cc1ccc(Sc2ncccc2O)cc1	none
COc1ccc(CCNC(=O)C2CC2)cc1OC	none
Cc1c(C(=O)O)sc2nc3n(c(=O)c12)CCCCC3	none
O=C(O)CSc1nnc(Cc2ccccc2)n1Cc1ccccc1	none
Cc1cc(C=C2C(=O)c3ccccc3C2=O)c(C)n1-c1ccccc1	cardiac RTF act 45.2
CN(C(=O)CS(=O)(=O)c1cn(CC(=O)N2CCOCC2)c2ccccc12)c1ccccc1	LANA-H2A inh 33.8
O=C(CCN1CCN(Cc2ccccc2)CC1)NNC(=O)Nc1cccc(Cl)c1	none

Screening data deposited in PubChem BioAssay by several laboratories.
